The record followed here is the supplement of paper PMC12632987.

In the test the target is T1, USP38, Q8NB14.
T1 chain: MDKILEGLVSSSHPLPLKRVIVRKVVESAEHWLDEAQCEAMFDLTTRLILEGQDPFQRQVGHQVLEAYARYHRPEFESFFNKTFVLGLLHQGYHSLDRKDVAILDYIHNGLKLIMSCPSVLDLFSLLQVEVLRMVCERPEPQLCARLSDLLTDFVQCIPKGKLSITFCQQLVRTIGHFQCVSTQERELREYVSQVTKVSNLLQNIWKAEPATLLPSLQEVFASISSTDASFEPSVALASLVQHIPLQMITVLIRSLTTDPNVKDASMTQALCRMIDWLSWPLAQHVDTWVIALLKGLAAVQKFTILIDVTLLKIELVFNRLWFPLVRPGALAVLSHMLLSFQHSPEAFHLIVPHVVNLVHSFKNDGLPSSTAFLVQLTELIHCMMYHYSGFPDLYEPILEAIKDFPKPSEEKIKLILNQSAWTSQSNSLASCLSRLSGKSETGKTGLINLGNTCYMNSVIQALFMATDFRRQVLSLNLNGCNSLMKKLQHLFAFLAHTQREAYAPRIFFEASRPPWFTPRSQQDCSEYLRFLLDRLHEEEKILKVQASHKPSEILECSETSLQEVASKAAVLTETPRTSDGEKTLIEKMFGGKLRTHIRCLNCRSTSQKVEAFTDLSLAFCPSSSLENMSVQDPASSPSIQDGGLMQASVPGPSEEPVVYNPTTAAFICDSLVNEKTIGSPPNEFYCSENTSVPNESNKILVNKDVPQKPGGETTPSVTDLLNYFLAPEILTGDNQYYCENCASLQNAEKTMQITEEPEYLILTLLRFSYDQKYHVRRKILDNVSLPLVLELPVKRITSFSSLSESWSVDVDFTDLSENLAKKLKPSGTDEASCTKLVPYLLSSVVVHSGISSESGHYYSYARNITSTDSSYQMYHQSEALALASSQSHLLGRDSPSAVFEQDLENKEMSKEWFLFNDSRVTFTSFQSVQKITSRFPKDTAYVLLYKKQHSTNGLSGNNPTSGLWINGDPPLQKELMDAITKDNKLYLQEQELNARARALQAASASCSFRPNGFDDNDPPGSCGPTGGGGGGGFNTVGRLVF
The experiment in a line: median log2 fold change of GCK-ALFA target abundance (FLAG IP / Myc IP barcode read proportion) (log2 ratio); each designed protein is fused to an ALFA-tag nanobody in HEK293 cells to bring the named protein to FLAG-tagged glucokinase (GCK); Myc marks an untargeted standard; higher = target protein stabilised (more abundant). Conditions: target protein: 3xFLAG-MCP-GCK-ALFA reporter; HEK293 landing pad (RPLP). Summed up:
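An ALFA-nanobody-fused binder library was recombined into HEK293 landing-pad cells and induced with 2 μg mL^−1 doxycycline. Cells were transfected with a plasmid expressing a FLAG-tagged target and a Myc-tagged standard. After 48 h, lysates underwent anti-FLAG and anti-Myc immunoprecipitation, and circular RNA barcodes were reverse transcribed, amplified and sequenced. Target abundance is the per-binder median log2 ratio of FLAG to Myc barcode read proportions. Barcodes needed ≥10^−7 proportion in both replicates, binders ≥3 barcodes per replicate, and a 10^−6 pseudocount was added; the two replicates were pooled.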

B1: usp_38_diff_out_18_28_432 (protein)
chain: EEEEIKKLIEEAEKKMDELIDEYVKISTEGFLKINESDKGEELLEAINELADEVGKAAKAVNEMRKNRNDKEKVEEYLKKFEEAYKKAKEKIEEIKKLIE
As for B1, the “median log2 fold change” value is -0.257.

B2: usp_38_diff_out_1_153_21 (protein)
chain: SELEELKKELEEILEEAKKLKEEIEKLIKEGKMTLEKVDKLADELGRLSKRFREIRSKAAENPEYYEKLKELFKETEEELNKAVDALNEAGRLVFLKEAE
In the case of B2, the “median log2 fold change” value was 0.358.

B3: usp_38_diff_out_1_147_14 (protein)
chain: SAADEADAAAQAEIDERLRRFARESLDDFEANRDRYSPDRATVALGGLITTAIELGDRELLLRAAALLLKDPAVRAAVLARLDPAARAAFEEAEAEVRAA
Consider B3, for which the “median log2 fold change” value came to 0.247.

B4: usp_38_diff_out_18_30_435 (protein)
chain: EEEDEETQKFIDEELRKILAESTEELAREVRRRLPDSPEAREIAELLEEASRLIKEGTPEALKKALEKLERALELLKKNPQAPDRLLTATAGMIEVLKEL
In the case of B4, the “median log2 fold change” value was 0.231.

B5: usp_38_diff_out_18_28_431 (protein)
chain: AEAAIQAKIDAAEKEMDALIDEYVKVATEGFLALDESDKGEELEAAINELADAVGAAAAAVNEMRRNRDDPAAVDAQLAKFNAAKKKAKEKIKEIKKLLK
Regarding B5, the “median log2 fold change” value is -0.437.

B6: usp_38_diff_out_1_153_16 (protein)
chain: SELEKMKEELEKILEEAKKLKEEIEKLIKEGKMTREKVDKYADELAELAKRFRELRSKAAENPEYYKELKELFKETLKALNEAVDALTKAAEQVFLKEAE
As to B6, the “median log2 fold change” value is -0.51.

B7: usp_38_diff_out_1_147_15 (protein)
chain: SPADEADAEAEAEARERLREFARESLDELEANRDRLSLDRRVTQAGGLFTIAVELGDRELLLRVAALLLEDPEALAAVRARLSPEERAALEAAVAEVRAA
With B7, the “median log2 fold change” value came to 0.0346.

B8: usp_38_diff_out_1_101_4 (protein)
chain: MEERLEKAKKEIEEALEEIIKIYEETAKAAKAAGDEALAERWKRFAEAMRTYRESLERTLEELREQDLESALAFAEAALEVTKSLLKEAKEEAEKAKKAL
Consider B8, for which the “median log2 fold change” value is -0.644.

B9: usp_38_diff_out_1_153_20 (protein)
chain: SRLEELRKELEEILEEAKRLRDEIERLIAEGRMTRELVDRYADRLGELAARFREIRAELADDPEAYKELRPLLKETQAALDAAVDALERAGRLVFLREAE
In the case of B9, the “median log2 fold change” value was -0.0906.

B10: usp_38_diff_out_1_101_6 (protein)
chain: IEKELKKALEEFNKTLDETIKVYEEIEKLYKEMGNEEKAERAQRQRDALETYRKDTTAFIEELYKEDPESALELAKLALENAKTILKEAEKELKEVKAEK
B10: the “median log2 fold change” value was -0.129.

B11: usp_38_diff_out_1_153_23 (protein)
chain: MKEEELRKRLEEIKKKAEELKKEAEALLKSGNATREKVDALADKLGALAVELRELKALAAQDPEVYKALKPLFKETEKALNEAVDALNEAARQVFLKEAE
With B11, the “median log2 fold change” value came out at 0.0874.

B12: usp_38_diff_out_18_31_440 (protein)
chain: SLRERAERVREELERAAERMKRLAEELKEAIKAGDRERAERLMEEMDREMERLGRAYLELRDLAREDPSLRPLLKEAERRANEAVDAYTEAATAYHLFKA
Regarding B12, the “median log2 fold change” value was -0.671.

B13: usp_38_diff_out_1_153_22 (protein)
chain: MKEEELEKKVEEIKKKAKELLKEAKKLLESGKATREEVDKLADELGKLAVELRELRSEAAEDEEVYKKLKEKFKEAEKALNEAVDALNEAARRVFLKEAE
Turning to B13, the “median log2 fold change” value is 0.146.

B14: usp_38_diff_out_1_153_25 (protein)
chain: SELEELKKKVEEIKKEAEKLKKEAEELIKSGEATREKVEELADKLGKLSVELREIRSKAAESGEYYKELKPLFKEAEEALNEAVDALEKAAREVFLKEAE
In the case of B14, the “median log2 fold change” value was -0.027.

B15: usp_38_diff_out_18_28_433 (protein)
chain: SLEANRALIAKYEAEADALIDEATKAATEGFLKYHENPDDEKLLEAINKLMDAVGKAAAAVRRMREHIHDPEAVAKYAKEFEKAKKEAEEKLKELKKLIK
Turning to B15, the “median log2 fold change” value amounted to 0.116.

B16: usp_38_diff_out_1_101_8 (protein)
chain: LEEELEKALKEFNETIEKAMEAWKEIAKIYKELGNEEKAEKAERQLAALESYKKEHTKFIEELKKEDLESALELAKLSLKNAKSILKEAEERLKKAKALK
As for B16, the “median log2 fold change” value turned out to be 0.118.

B17: usp_38_diff_out_18_30_434 (protein)
chain: EEEDEETEEYIRNKLLEFTAESTRDLAERVRRRLPDSPRAREIARLLEEASELLKKRTPEALEEAARLLERALELAEADPRATDRLLTSLRGLLTVVKEL
B17: the “median log2 fold change” value was -0.134.

B18: usp_38_diff_out_1_153_18 (protein)
chain: SRLDELRARLERILAEARELKAEIKALIEAGTMTREKVEEYADRLAALAAEFREIRAEAAEDPAAYAALRPLFRETQAALDEAVDALEEAGRLVFEREAE
Regarding B18, the “median log2 fold change” value is 0.0475.

B19: usp_38_diff_out_18_31_442 (protein)
chain: SVVEEAKRVAKEALEAIEKLKKTIDELKKAIGKDPKKAEELLKKARELLKKFSELYLRLRDLRRQAPEQIRPLLEELEKKADEAIDKYEEAETAYFLAKA
Take B19: the “median log2 fold change” value is -0.788.

B20: usp_38_diff_out_1_153_26 (protein)
chain: SELEKLEKEIKKITEEAKKLKEEAEKLIEDGTATREKVDELADRLGKLAVELREIRSKAAESGDYYKKLKPLFEEAEKALNEAVDALNKAGTLVFEKEAE
Regarding B20, the “median log2 fold change” value was 0.457.

B21: usp_38_diff_out_18_31_441 (protein)
chain: SLRERGREVAERAREAIRRLRELAERLLEAIKEGKREEAEELAKEMDEELVELGRAYQELRDLAREDPSLRPLLKEVEEEANEAIDLYNKAMEELFLFKS
As to B21, the “median log2 fold change” value was -0.642.

B22: usp_38_diff_out_1_153_24 (protein)
chain: VKLEELKKRVEEITKRAKELKKEAEELLKSGNATREEVDRLADELGRLAVELRELRSIAAEDEEVYKALKPLFKEANEALDEAVDALNEAGRRVFLKEAE
For the molecule B22, the “median log2 fold change” value turned out to be 0.085.

B23: usp_38_diff_out_1_153_27 (protein)
chain: SELEELKKKIEEITKEAEKLKKEAEKLIKDGTATREKVDELADKLGKLAVELREIRSKAAESGEYYKKLKPLFKKAEKALNEAVDALNKAATLVFEKEAE
As for B23, the “median log2 fold change” value was 0.0209.

B24: usp_38_diff_out_1_101_7 (protein)
chain: LEEELKKALEEFNETIDKAIKVYEEIAKLYKKMGKEEKAEKAERQRKALETWREDSTAFIEELAKEDLESALELAKLALENAKTILKEAEEELKKVKAEE
For the molecule B24, the “median log2 fold change” value was -0.366.

B25: usp_38_diff_out_1_147_13 (protein)
chain: SAADEADREAEAEAREKLRRFAWESLEELEKNRDKLSLDRLTIGAGGLLVVALELGDEELLLRVAALLLEDPEVLARVRARLSPEERARLEAAVARVRAA
B25: the “median log2 fold change” value is -1.17.

B26: usp_38_diff_out_1_101_11 (protein)
chain: LEAELAAARAEFDAAAADLLAAARAALAEVKALGDAAAAARFARYLAAYESFIADTRRTADEIAEQDKESAIEFLKAATENLRTLKEEVEAELARIKAKL
For B26, the “median log2 fold change” value is -0.315.

B27: usp_38_diff_out_1_101_12 (protein)
chain: LEAELAKAREAFRAAVAEVEAVLEEAEALAKAAGDAARAARWARQLAAVRAWRADLERTLEEIAAQDLESALELAKAALENAKTLLAEAKAELAAYKAKL
With B27, the “median log2 fold change” value is -0.00433.

B28: usp_38_diff_out_1_101_9 (protein)
chain: MEAELAAAKAAFDAAAAALLKAAEDALAKIKAEGTPEQAAEMERHLAAIKSFIADSRKTLEEIAEQDKEAAIEFANAATTVLNILTAEVKEETARLLAKA
Regarding B28, the “median log2 fold change” value is -0.957.

B29: usp_38_diff_out_1_153_19 (protein)
chain: SELEELKKELEKIKEEAKKLKEEIEKLIKEGKMTREKVDEYADKLGELAKRFREIRSKLAQNPEAYKELKELLKETEKELNEAVDALNEAGRLVFLKEAE
B29: the “median log2 fold change” value is -0.00147.

B30: usp_38_diff_out_18_31_437 (protein)
chain: SLREEAERVAEEARRLAEELKEKSKELKEAIKKGDKEKAEKLMEEMERLKEELGRAYLRLRDLAREDPSNRPLLKEVTKEANEAVDEYTEAEEAYFLFKA
On to B30, for which the “median log2 fold change” value was -1.39.

B31: usp_38_diff_out_1_153_17 (protein)
chain: SRLEELKKRLEEILEEAKRLKEEIERLIAEGTMTREKVDEYADRLGKLAVEFREIRAEAAEDPEIYKELKELFKETEKALNEAVDALERAGRLVFLREAE
Consider B31, for which the “median log2 fold change” value was -0.168.

B32: usp_38_diff_out_18_30_436 (protein)
chain: SAEDEETERYIREALRKATAESLRELAERLERRLPDSPEAREIVALVREAARLLEEGTPEALAQAAALLRRALALLEADPRATDRELTALRGLLVVVEEL
Consider B32, for which the “median log2 fold change” value came to 0.0576.
